ELG1 DNA repair: qHTS screen for small molecules that inhibit ELG1-dependent DNA repair in human embryonic kidney (HEK293T) cells expressing luciferase-tagged ELG1 | HEK293T ELG1-luciferase reporter, luminescence, 16 h; DNA damage induced by 5-fluorouridine | Potency, µM (titrated, usually from 46.1 µM), for inactives: at the top dose activity change, negative = inhibition, usual class: inhibitors | 330,000 compounds, 2.3% hits; also: % is scaled to controls: 0 for no effect and ±100 for the full control effect; nearly all actives have a fitted effect of over 55% in size
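DMSO vehicle served as the neutral condition. Each well held 2,000 cells given 5-fluorouridine plus compound; after 16 hr at 37 °C/5% CO2, ONE-Glo was added and luciferase measured 30 min later.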
Rab9 promoter act: qHTS Assay for Rab9 Promoter Activators; Huh7 Rab9 promoter-luciferase reporter, luminescence, 24 h; Potency, µM (titrated, usually from 9.22 µM), without a hit: top-dose activation, negative = inhibition, hits mostly activators; 320,000 compounds, 2.8% hits; also: % of control where 0% means no effect; nearly all actives have a fitted effect of over 60% in size
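Cell-based reporter: Huh7 stable for Rab9 promoter-driven luciferase, plated in reduced-serum medium with 10% FBS at 1500 cells/well, compound-treated 24 h at 37 °C, luminescence read after 10 min reagent.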
NPC1 promoter act: qHTS Assay for NPC1 Promoter Activators. Huh7 NPC1 promoter luciferase reporter, 24 h. Potency, µM (highest dose often 9.22 µM), for the others: top-dose activation, actives largely listed as activators. 320,000 compounds, 2.4% hits. AID 485313, 2010; also: % of control where 0% means no effect; nearly all actives have a fitted effect of over 60% in size
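Luciferase expression driven by the NPC1 promoter was measured in stably transfected Huh7 cells after a 24 h compound incubation, using a luciferase reagent and a luminescence read.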
ELG1 genotox: qHTS screen for small molecules that induce genotoxicity in human embryonic kidney (HEK293T) cells expressing luciferase-tagged ELG1. HEK293T ELG1-luciferase reporter, luminescence, 16 h. Potency, µM (series often up to 46 µM), inactives show top-dose activity change, positive = activation, hits mostly activators. 330,000 compounds, 1.3% hits; also: % of control where 0% means no effect; nearly all actives have a fitted effect of over 60% in size
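Reporter readout depends on ELG1 protein level, which increases with genetic stress. After 16 hr compound exposure at 37 °C, luciferase activity was quantified using ONE-Glo.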
FLuc counter: qHTS profiling assay for firefly luciferase inhibitor/activator using purifed enzyme and Km concentrations of substrates (counterscreen for miR-21 project); Luciferin 4-monooxygenase (Photinus pyralis), P08659; purified FLuc, Km substrates, luminescence inhibition; Potency, µM (series often up to 57.5 µM), for inactives: at the top dose activity change, negative = inhibition, most hits filed as inhibitors; 360,000 compounds, 6.9% hits; AID 588342, 2011;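 also: plate controls were vehicle for no effect and reference inhibitor for full effect; nearly all actives have a fitted effect of over 55% in size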
Target sequence (P08659 whole entry, looked up): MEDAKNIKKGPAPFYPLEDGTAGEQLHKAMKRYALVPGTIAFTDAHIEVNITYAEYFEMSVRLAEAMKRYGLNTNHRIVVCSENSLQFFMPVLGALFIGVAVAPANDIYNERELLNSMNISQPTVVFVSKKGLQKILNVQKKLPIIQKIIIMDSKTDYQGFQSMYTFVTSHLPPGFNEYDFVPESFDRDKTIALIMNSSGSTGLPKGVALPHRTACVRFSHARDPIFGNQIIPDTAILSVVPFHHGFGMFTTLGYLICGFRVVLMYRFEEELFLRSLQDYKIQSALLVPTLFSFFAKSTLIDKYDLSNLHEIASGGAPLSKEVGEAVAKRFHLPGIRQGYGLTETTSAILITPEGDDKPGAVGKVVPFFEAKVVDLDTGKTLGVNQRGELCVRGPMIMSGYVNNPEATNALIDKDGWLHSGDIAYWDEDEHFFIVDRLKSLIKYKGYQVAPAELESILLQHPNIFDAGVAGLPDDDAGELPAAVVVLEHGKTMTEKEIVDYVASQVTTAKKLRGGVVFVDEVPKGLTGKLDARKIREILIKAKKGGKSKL
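Purified P. pyralis luciferase (10nM final) with 10uM D-luciferin and 10uM ATP (Km levels) in 50mM Tris acetate pH 7.5, 10mM Mg acetate, 0.01% Tween-20, 0.05% BSA; qHTS 6-point titration, ~60 µM downward; luminescence read.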
SMN2 splice enh: qHTS Assay for Enhancers of SMN2 Splice Variant Expression | Potency, µM (top dose mostly 46.1 µM), for the others: at the top dose activity change, positive = activation, hits mostly activators | AID 1458, 2008 | 210,000 compounds, 2.8% hits | HEK293 SMN2-luciferase splicing reporter, luminescence, 30-36 h; also: % of control where 0% means no effect; nearly all actives have a fitted effect of over 55% in size
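HEK293 cells carry an SMN2 […]–luciferase reporter in which exon 7 inclusion puts luciferase in frame. Cells were plated 10-12 h before compound addition, then incubated 30-36 h at 37C. ONE-Glo luminescence was read; sodium butyrate at 4.5 mM final served as control.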
* hit, by the source's call. Most compounds without a hit are left out; they make up all but 9.2% or so of the library. Calls follow the shape of the dose curve; as a rule, active = well fitted curve in the direction sought with a large enough effect; inconclusive = small, poorly fitted or top-dose-only effect, or another doubt; inactive = no such curve, though single readings can be large; an effect the other way counts as inactive or inconclusive. Potency is read from the fitted curve at half-maximal effect.

What do the screens show for `CN1c2ccccc2C(O)=C(C(=S)Nc2ccc(Cl)cc2)S1(=O)=O`?
ELG1 DNA repair: -7%; Rab9 promoter act: -6%; NPC1 promoter act: -2%; ELG1 genotox: -9%; FLuc counter: 19µM*; SMN2 splice enh: -18%

What do the screens show for `CCN(CC)S(=O)(=O)c1ccc(OC)c(NC(=O)c2cc(C)on2)c1`?
ELG1 DNA repair: -13%; Rab9 promoter act: -2%; NPC1 promoter act: 0%; ELG1 genotox: -4%; FLuc counter: 2%; SMN2 splice enh: 2%

Results for Cc1ccc2cccc(OC(=O)/C=C\c3ccccc3)c2n1 ?
ELG1 DNA repair: 1%; Rab9 promoter act: -3%; NPC1 promoter act: -2%; ELG1 genotox: -1%; FLuc counter: 6%

How did COc1ccc(/C=C2\SC(=S)N(CCCC(=O)N3CCCCC3CCO)C2=O)cc1 (configuration not stated) do in these assays?
ELG1 DNA repair: inconclusive; Rab9 promoter act: -12%; NPC1 promoter act: -17%; ELG1 genotox: -14%; FLuc counter: 17µM*

Results for CC(=O)Nc1ccc(NC(=O)c2c(C)nn(-c3ccccc3)c2Cl)cc1C ?
ELG1 DNA repair: 8%; Rab9 promoter act: -12%; NPC1 promoter act: -5%; ELG1 genotox: 0%; FLuc counter: -4%

How did CCc1ccc(S(=O)(=O)N2CCN(c3ccccc3OC)CC2)cc1 do in these assays?
ELG1 DNA repair: -8%; Rab9 promoter act: -5%; NPC1 promoter act: 0%; ELG1 genotox: 0%; FLuc counter: -3%

What do the screens show for `Cc1cccc(-c2nc(C#N)c(NCc3ccco3)o2)c1`?
ELG1 DNA repair: inconclusive; Rab9 promoter act: inconclusive; NPC1 promoter act: inconclusive; ELG1 genotox: inconclusive; FLuc counter: 11µM*

What do the screens show for `Cc1noc(C)c1C(=O)N1CCC[C@@]2(CCN(Cc3ccc(C#N)cc3)C2)C1`?
SMN2 splice enh: -3%

Results for O=C(Nc1ccc2oc(-c3ccncc3)nc2c1)c1ccccc1F ?
ELG1 DNA repair: 26%; Rab9 promoter act: 23%; NPC1 promoter act: 28%; ELG1 genotox: 3%; FLuc counter: inconclusive; SMN2 splice enh: -38%

How did N#C/C(=C/Nc1ccccc1)c1ccsc1 do in these assays?
FLuc counter: inconclusive; SMN2 splice enh: -3%

Results for COc1ccc(N2C(=O)NC(NC(=O)C(C)(C)C)(C(F)(F)F)C2=O)cc1 (configuration not stated) ?
ELG1 DNA repair: 15%; Rab9 promoter act: -4%; NPC1 promoter act: -3%; ELG1 genotox: 1%; FLuc counter: -1%

How did C=CCN=Cc1c(C)[nH]n(-c2ccccc2)c1=O do in these assays?
ELG1 DNA repair: inconclusive; Rab9 promoter act: 3.5µM*; NPC1 promoter act: 29%; ELG1 genotox: 14%; FLuc counter: inconclusive; SMN2 splice enh: inconclusive

What do the screens show for `CSc1nc(/C=C2\C=Nc3ccccc32)c(O)n1C`?
ELG1 DNA repair: inconclusive; Rab9 promoter act: 15%; NPC1 promoter act: 0%; ELG1 genotox: 13%; FLuc counter: 13µM*; SMN2 splice enh: inconclusive

Results for CCCCNC(=O)Nc1ccccn1 ?
ELG1 DNA repair: 11%; Rab9 promoter act: -1%; NPC1 promoter act: 0%; ELG1 genotox: 0%; FLuc counter: -2%; SMN2 splice enh: 5µM*

What do the screens show for `Cc1ccc(C(=O)COC(=O)c2cnccn2)cc1`?
ELG1 DNA repair: 8%; Rab9 promoter act: 2%; NPC1 promoter act: 6%; ELG1 genotox: 1%; FLuc counter: 6.7µM*; SMN2 splice enh: 4%

How did CSc1ccc(NC(=O)Nc2cccn(Cc3ccccc3)c2=O)cc1 do in these assays?
ELG1 DNA repair: 12%; Rab9 promoter act: -4%; NPC1 promoter act: -5%; ELG1 genotox: 14%; FLuc counter: 11µM*

What do the screens show for `Cc1cc(C)c(S(=O)(=O)Nc2cc(SCC(=O)O)c(O)c3ccccc23)cc1C`?
ELG1 DNA repair: -7%; Rab9 promoter act: 5%; NPC1 promoter act: 8%; ELG1 genotox: -10%; FLuc counter: inconclusive; SMN2 splice enh: -115%

How did O=C1N=C(N2CCOCC2)S/C1=C1\C(=O)N(Cc2ccccc2)c2ccccc21 do in these assays?
ELG1 DNA repair: inconclusive; Rab9 promoter act: 1.6µM*; NPC1 promoter act: 2.8µM*; ELG1 genotox: inconclusive; FLuc counter: 0.67µM*; SMN2 splice enh: 27%

How did C/C(=N\NC(=O)c1ccc(Cl)cc1)c1cccnc1 do in these assays?
ELG1 DNA repair: inconclusive; Rab9 promoter act: inconclusive; NPC1 promoter act: inconclusive; ELG1 genotox: inconclusive; FLuc counter: 17µM*

Assay outcomes as filed in PubChem.
